Holding throughout (test): DAPPL (digital affinity profiling via proximity ligation, sequencing); 10 mM Tris-HCl pH 7.5, 50 mM NaCl, 1 mM DTT, 4% glycerol, room temperature, 30 min; GST-TFs on glutathione beads, 16-mer random dsDNA library, 0.1% formaldehyde crosslink after washing; high values mean tight binding
One assay has as its target T1, FEV (Homo sapiens, UniProt Q99581 1-238).
T1 sequence: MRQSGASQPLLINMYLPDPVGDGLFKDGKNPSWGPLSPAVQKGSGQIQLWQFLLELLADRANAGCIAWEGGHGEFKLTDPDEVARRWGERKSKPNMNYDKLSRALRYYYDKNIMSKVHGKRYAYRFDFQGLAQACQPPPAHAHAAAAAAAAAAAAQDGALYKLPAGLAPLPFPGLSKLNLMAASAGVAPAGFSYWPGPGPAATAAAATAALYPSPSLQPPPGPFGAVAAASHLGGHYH
To be noted: protein: recombinant; tags: N-terminal GST; dsDNA, one strand shown. The method in brief:
(§1)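 Human transcription factors fused to GST were expressed in yeast, captured on glutathione beads, given DNA barcodes and pooled with a GST-only negative control. Pools were incubated with 200 nmole of a 16-mer random double-stranded DNA library in Tris/NaCl/DTT/glycerol buffer at room temperature for 30 min. They were then washed, crosslinked with 0.1% formaldehyde, proximity-ligated (BsaI/T4 ligase, 1 h, 37 °C), PCR-amplified and sequenced on an Illumina NextSeq500. Binding signal is each 6-mer's read frequency for a factor divided by its frequency for the GST control.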

A further assay has as its target ETV5 (Homo sapiens, UniProt P41161 1-510). Particulars: protein: recombinant; tags: N-terminal GST; dsDNA, one strand shown. In short, it runs like this:
as §1

In a further assay the target is HSF1 (Homo sapiens, UniProt Q00613 1-529). Particulars: protein: recombinant; tags: N-terminal GST; chain copies: 3; dsDNA, one strand shown. The method in brief:
as §1

A further assay concerns the target T2, SPIC (Homo sapiens, UniProt Q8N5J4 1-248).
T2 sequence: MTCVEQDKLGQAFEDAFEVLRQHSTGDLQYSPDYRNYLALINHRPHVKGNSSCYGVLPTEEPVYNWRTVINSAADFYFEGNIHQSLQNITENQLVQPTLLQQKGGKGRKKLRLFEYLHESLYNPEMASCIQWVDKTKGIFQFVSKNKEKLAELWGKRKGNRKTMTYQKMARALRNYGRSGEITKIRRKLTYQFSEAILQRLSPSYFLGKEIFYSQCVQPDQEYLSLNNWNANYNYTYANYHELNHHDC
Particulars: protein: recombinant; tags: N-terminal GST; dsDNA, one strand shown. The method in brief: as §1

The target of another assay is ELF4 (Homo sapiens, UniProt Q99607 1-663). To be noted: protein: recombinant; tags: N-terminal GST; dsDNA, one strand shown. The method in brief: as §1
Chain of ELF4 (Q99607 whole entry): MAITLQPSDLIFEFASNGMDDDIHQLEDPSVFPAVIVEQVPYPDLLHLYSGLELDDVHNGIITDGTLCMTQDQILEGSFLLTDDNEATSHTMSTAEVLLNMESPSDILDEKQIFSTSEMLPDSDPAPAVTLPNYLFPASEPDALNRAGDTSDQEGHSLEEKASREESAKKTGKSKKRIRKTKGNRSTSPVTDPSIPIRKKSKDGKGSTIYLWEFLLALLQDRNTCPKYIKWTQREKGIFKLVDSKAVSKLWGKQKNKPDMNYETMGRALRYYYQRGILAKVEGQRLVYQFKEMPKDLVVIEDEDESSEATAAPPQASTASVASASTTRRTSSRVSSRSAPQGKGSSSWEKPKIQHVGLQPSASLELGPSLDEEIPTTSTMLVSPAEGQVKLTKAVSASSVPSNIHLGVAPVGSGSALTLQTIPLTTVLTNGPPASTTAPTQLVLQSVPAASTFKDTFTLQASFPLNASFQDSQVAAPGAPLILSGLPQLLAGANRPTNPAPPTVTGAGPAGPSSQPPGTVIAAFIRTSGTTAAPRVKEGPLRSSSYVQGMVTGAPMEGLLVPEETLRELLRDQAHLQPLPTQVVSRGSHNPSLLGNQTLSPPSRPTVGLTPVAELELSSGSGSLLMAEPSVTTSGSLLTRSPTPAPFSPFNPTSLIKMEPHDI
The target in another assay is T3, ELK4 (Homo sapiens, UniProt P28324-2 1-405).
T3 sequence: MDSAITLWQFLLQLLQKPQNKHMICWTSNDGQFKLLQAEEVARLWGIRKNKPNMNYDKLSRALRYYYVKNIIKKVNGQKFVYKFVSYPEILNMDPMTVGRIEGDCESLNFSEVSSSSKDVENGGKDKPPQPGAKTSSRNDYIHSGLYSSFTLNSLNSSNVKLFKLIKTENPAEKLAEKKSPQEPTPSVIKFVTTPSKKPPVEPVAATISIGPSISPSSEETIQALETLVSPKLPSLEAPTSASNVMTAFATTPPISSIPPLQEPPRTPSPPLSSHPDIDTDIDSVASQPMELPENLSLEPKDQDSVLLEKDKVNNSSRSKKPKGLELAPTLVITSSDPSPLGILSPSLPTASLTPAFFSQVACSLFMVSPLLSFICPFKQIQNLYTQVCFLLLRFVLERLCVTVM
Particulars: protein: recombinant; tags: N-terminal GST; dsDNA, one strand shown. In short, it runs like this:
as §1

The target in a further assay is T4, ETV2 (Homo sapiens, UniProt O00321 1-342).
T4 sequence: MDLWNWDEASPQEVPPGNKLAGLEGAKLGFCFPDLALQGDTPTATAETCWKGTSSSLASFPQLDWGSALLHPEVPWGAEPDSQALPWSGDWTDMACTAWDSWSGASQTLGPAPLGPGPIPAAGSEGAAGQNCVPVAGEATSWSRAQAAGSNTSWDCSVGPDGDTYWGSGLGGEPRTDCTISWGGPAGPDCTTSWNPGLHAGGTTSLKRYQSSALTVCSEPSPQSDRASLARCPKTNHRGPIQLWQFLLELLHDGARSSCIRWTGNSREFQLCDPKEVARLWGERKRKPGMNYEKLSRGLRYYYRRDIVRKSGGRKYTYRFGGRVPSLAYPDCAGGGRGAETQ
Particulars: protein: recombinant; tags: N-terminal GST; dsDNA, one strand shown. The method in brief:
as §1

In another assay the target is T5, ELF3 (Homo sapiens, UniProt P78545 1-371).
T5 sequence: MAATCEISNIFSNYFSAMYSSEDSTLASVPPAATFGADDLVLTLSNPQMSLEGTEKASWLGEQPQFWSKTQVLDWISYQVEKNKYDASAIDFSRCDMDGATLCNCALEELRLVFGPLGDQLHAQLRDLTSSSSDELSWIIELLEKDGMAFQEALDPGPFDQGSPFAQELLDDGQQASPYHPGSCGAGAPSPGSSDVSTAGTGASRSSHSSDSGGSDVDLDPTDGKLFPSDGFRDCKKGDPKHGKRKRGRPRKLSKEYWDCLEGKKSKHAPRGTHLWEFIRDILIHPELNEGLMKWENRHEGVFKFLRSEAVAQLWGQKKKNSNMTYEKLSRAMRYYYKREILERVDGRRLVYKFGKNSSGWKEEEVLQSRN
Particulars: protein: recombinant; tags: N-terminal GST; dsDNA, one strand shown. In short, it runs like this:
as §1

Another assay concerns the target CRX (Homo sapiens, UniProt O43186 1-299). To be noted: protein: recombinant; tags: N-terminal GST; dsDNA, one strand shown. The method in brief:
as §1

The next assay addresses ETV1 (Homo sapiens, UniProt P50549 1-477). Particulars: protein: recombinant; tags: N-terminal GST; dsDNA, one strand shown. The method in brief:
as §1

The record followed here is paper PMC7862700, “An all-to-all approach to the identification of sequence-specific readers for epigenetic DNA modifications on cytosine”.

Chain of HSF1 (Q00613 whole entry): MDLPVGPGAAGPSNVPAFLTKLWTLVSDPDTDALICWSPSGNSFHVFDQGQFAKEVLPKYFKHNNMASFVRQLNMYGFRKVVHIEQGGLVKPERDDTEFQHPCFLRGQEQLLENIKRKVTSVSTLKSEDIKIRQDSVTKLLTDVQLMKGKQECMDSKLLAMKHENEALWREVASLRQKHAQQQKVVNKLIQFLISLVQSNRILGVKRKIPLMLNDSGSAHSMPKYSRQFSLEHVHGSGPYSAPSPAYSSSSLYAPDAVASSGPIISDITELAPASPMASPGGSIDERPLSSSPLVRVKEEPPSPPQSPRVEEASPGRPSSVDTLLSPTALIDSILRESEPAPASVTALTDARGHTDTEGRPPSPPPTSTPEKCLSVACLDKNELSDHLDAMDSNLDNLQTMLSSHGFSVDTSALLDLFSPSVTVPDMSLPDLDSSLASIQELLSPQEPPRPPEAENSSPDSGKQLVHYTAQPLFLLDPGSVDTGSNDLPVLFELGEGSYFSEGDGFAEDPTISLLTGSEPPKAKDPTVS
Chain of CRX (O43186 whole entry): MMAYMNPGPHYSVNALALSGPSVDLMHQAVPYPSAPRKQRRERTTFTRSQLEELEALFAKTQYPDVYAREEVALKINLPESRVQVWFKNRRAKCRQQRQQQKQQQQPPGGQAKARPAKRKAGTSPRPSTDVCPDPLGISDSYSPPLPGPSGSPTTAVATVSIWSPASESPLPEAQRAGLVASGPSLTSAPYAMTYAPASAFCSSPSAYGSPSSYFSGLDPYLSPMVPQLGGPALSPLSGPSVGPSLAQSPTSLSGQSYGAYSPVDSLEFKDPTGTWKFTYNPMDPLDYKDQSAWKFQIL
Chain of ETV1 (P50549 whole entry): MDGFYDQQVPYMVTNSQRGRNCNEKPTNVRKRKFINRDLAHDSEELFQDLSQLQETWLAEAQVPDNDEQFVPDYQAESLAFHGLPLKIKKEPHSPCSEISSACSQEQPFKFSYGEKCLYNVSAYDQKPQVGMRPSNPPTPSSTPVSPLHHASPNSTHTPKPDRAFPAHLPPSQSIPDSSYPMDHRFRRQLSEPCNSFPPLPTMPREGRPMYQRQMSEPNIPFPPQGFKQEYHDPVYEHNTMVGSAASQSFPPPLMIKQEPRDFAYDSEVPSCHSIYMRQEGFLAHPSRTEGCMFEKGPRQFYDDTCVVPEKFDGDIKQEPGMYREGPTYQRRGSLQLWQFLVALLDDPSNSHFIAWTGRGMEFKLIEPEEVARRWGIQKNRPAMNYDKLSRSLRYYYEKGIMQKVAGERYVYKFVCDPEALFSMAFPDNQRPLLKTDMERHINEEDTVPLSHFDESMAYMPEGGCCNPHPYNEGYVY
Chain of ETV5 (P41161 whole entry): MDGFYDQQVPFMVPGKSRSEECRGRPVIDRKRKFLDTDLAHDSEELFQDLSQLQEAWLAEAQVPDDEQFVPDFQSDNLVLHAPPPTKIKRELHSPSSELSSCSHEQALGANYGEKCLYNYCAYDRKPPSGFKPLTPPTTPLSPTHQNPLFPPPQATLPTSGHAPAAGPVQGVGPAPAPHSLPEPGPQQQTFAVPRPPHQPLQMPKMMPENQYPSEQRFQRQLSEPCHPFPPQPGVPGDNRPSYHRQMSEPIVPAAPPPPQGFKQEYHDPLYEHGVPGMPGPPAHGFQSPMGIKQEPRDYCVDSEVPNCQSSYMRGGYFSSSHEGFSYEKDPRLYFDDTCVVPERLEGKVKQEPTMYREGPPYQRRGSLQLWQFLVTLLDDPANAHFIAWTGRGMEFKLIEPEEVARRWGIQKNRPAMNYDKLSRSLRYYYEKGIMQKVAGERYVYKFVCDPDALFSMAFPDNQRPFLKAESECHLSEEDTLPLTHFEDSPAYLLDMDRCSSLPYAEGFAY

Take TGTATC: the binding signal is 1.41 fold enrichment (6-mer frequency, TF over GST control) with FEV; 1.4 fold enrichment (6-mer frequency, TF over GST control) with ETV5; 1.16 fold enrichment (6-mer frequency, TF over GST control) with HSF1; 1.46 fold enrichment (6-mer frequency, TF over GST control) in the assay with SPIC; 1.44 fold enrichment (6-mer frequency, TF over GST control) with ELF4; 1.46 fold enrichment (6-mer frequency, TF over GST control) with ELK4. Besides, the binding signal with ETV2 was 1.36 fold enrichment (6-mer frequency, TF over GST control); in the assay with ELF3, 1.41 fold enrichment (6-mer frequency, TF over GST control); with CRX, 1.15 fold enrichment (6-mer frequency, TF over GST control); with ETV1, 1.37 fold enrichment (6-mer frequency, TF over GST control).
As to TATGCC, the binding signal with FEV is 1.13 fold enrichment (6-mer frequency, TF over GST control); with ETV5 it was 1.18 fold enrichment (6-mer frequency, TF over GST control); with HSF1, 1.06 fold enrichment (6-mer frequency, TF over GST control); with SPIC, 1.28 fold enrichment (6-mer frequency, TF over GST control); in the assay with ELF4, 1.15 fold enrichment (6-mer frequency, TF over GST control); with ELK4 it was 1.17 fold enrichment (6-mer frequency, TF over GST control). The binding signal in the assay with ETV2 is 1.05 fold enrichment (6-mer frequency, TF over GST control); in the assay with ELF3, 1.01 fold enrichment (6-mer frequency, TF over GST control); with CRX, 1.18 fold enrichment (6-mer frequency, TF over GST control); with ETV1, 1.28 fold enrichment (6-mer frequency, TF over GST control).
For GTAATT, the binding signal was 1.16 fold enrichment (6-mer frequency, TF over GST control) with FEV; 1.23 fold enrichment (6-mer frequency, TF over GST control) in the assay with ETV5; 1.36 fold enrichment (6-mer frequency, TF over GST control) in the assay with HSF1; 1.21 fold enrichment (6-mer frequency, TF over GST control) in the assay with SPIC; 1.22 fold enrichment (6-mer frequency, TF over GST control) in the assay with ELF4; 1.11 fold enrichment (6-mer frequency, TF over GST control) in the assay with ELK4. Also, the binding signal with ETV2 was 1.31 fold enrichment (6-mer frequency, TF over GST control); with ELF3, 1.19 fold enrichment (6-mer frequency, TF over GST control); with CRX, 1.59 fold enrichment (6-mer frequency, TF over GST control); with ETV1, 1.3 fold enrichment (6-mer frequency, TF over GST control).
Consider TATGTG, for which the binding signal with FEV is 1.08 fold enrichment (6-mer frequency, TF over GST control); with ETV5, 1.13 fold enrichment (6-mer frequency, TF over GST control); in the assay with HSF1, 1.01 fold enrichment (6-mer frequency, TF over GST control); with SPIC, 1.22 fold enrichment (6-mer frequency, TF over GST control); with ELF4 it was 1.13 fold enrichment (6-mer frequency, TF over GST control); with ELK4, 1.17 fold enrichment (6-mer frequency, TF over GST control). In addition, the binding signal with ETV2 is 1.06 fold enrichment (6-mer frequency, TF over GST control); with ELF3 it was 1.16 fold enrichment (6-mer frequency, TF over GST control); with CRX, 1.09 fold enrichment (6-mer frequency, TF over GST control); with ETV1, 1.08 fold enrichment (6-mer frequency, TF over GST control).
With GGAATT, the binding signal with FEV is 1.17 fold enrichment (6-mer frequency, TF over GST control); in the assay with ETV5 it was 1.21 fold enrichment (6-mer frequency, TF over GST control); in the assay with HSF1 it was 1.45 fold enrichment (6-mer frequency, TF over GST control); with SPIC it was 1.11 fold enrichment (6-mer frequency, TF over GST control); with ELF4, 1.07 fold enrichment (6-mer frequency, TF over GST control); with ELK4, 1.1 fold enrichment (6-mer frequency, TF over GST control). In addition, the binding signal is 1.13 fold enrichment (6-mer frequency, TF over GST control) in the assay with ETV2; 1.12 fold enrichment (6-mer frequency, TF over GST control) in the assay with ELF3; 1.46 fold enrichment (6-mer frequency, TF over GST control) with CRX; 1.18 fold enrichment (6-mer frequency, TF over GST control) with ETV1.
ATACTA: the binding signal in the assay with FEV is 1.13 fold enrichment (6-mer frequency, TF over GST control); with ETV5, 1.13 fold enrichment (6-mer frequency, TF over GST control); in the assay with HSF1 it was 1.34 fold enrichment (6-mer frequency, TF over GST control); with SPIC, 1.1 fold enrichment (6-mer frequency, TF over GST control); in the assay with ELF4, 1.19 fold enrichment (6-mer frequency, TF over GST control); with ELK4, 1.19 fold enrichment (6-mer frequency, TF over GST control). For the same sequence, the binding signal in the assay with ETV2 is 1.14 fold enrichment (6-mer frequency, TF over GST control); with ELF3 it was 1.08 fold enrichment (6-mer frequency, TF over GST control); in the assay with CRX, 1.38 fold enrichment (6-mer frequency, TF over GST control); in the assay with ETV1, 1.1 fold enrichment (6-mer frequency, TF over GST control).
As to CACATT, the binding signal with FEV was 1.18 fold enrichment (6-mer frequency, TF over GST control); with ETV5 it was 1.19 fold enrichment (6-mer frequency, TF over GST control); with HSF1, 1.14 fold enrichment (6-mer frequency, TF over GST control); in the assay with SPIC it was 1.26 fold enrichment (6-mer frequency, TF over GST control); in the assay with ELF4 it was 1.16 fold enrichment (6-mer frequency, TF over GST control); in the assay with ELK4, 1.13 fold enrichment (6-mer frequency, TF over GST control). Also, the binding signal in the assay with ETV2 is 1.28 fold enrichment (6-mer frequency, TF over GST control); with ELF3, 1.43 fold enrichment (6-mer frequency, TF over GST control); with CRX, 1.06 fold enrichment (6-mer frequency, TF over GST control); with ETV1, 1.28 fold enrichment (6-mer frequency, TF over GST control).
